This is an account of results in PubChem BioAssay.

Activity calls are given as the source filed them.

In one assay the test system is PRMT1 (protein arginine N-methyltransferase 1). The assay is described as follows: PRMT1 binders on small-molecule microarrays, primary screen, biochemical, small-molecule microarray, 635 nm fluorescence (AID 1088).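 Note: binding of Prmt1 protein to compounds spotted on small-molecule microarray slides.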 Particulars: small-molecule microarray binding, higher = more signal.
Compound `CC(C)C[C@@H]1NC(=O)[C@H]2C[C@@H](C(=O)NCCCCCCN)[C@@H](c3ccc(O)cc3)N2C1=O` registered a composite z-score of 1.17. On to `COCCCNC(=O)[C@@]1(Cc2ccccc2)N=C(c2ccc(OCCCO)cc2)O[C@H]1c1ccccc1`, for which the composite z-score was found to be 1.42.

Consider `CN(C)C(=O)[C@]1(Cc2ccccc2N=[N+]=[N-])N=C(c2ccc(OCCCO)cc2)O[C@@H]1c1ccccc1`, for which the composite z-score came to 1.39. Compound `CN1C(=O)C2C=CC(C(O)c3ccccc3)N(Nc3ccccc3)C2C1=O` (configuration not stated) returned a composite z-score of 0.47. Take `CCOC(=O)C[C@H]1[C@H](OC(=O)Cc2ccc3c(c2)OCO3)[C@@H](NC(=O)c2ccc(-c3ccccc3)cc2)c2cc(OCCCO)ccc2N1C(=O)Cc1ccc(OC)cc1`: the composite z-score was found to be 0.81. `O=C1c2ccccc2[C@](Cc2ccccc2I)(C(=O)NC2CC2)[C@H](c2ccc(CO)cc2)N1C1CCCCC1` returned a composite z-score of 1.56. Compound `C=CCOC(=O)[C@@H]1[C@H]2C(=O)O[C@H](c3ccccc3)[C@H](c3ccccc3)N2[C@H](c2ccc(OCCOC(=O)[C@@H]3C[C@@H]4C(=O)N5CCC[C@H]5C(=O)N4[C@@H]3c3ccc(O)cc3)cc2)[C@@]12C(=O)Nc1ccc(I)cc12` yielded a composite z-score of 1.42.

Tested on in a further assay: not listed separately
The assay is described as follows: yeast growth modulation, basal conditions, primary screen, YJM789 clinical isolate, OD600, 24 h (AID 1089).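 Note: growth of clinical yeast isolate S. cerevisiae YJM 789 seeded 1000 cells per well; test concentration not given here.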 Particulars: S. cerevisiae YJM789 growth, higher = more signal, called active from +8 up or from −8 down.
As to `CCc1oc(CC[C@@H](CO)NC(=O)NCCn2cc(C3(O)CCCCC3)nn2)c(C(=O)OC)c1C(=O)OC`, the z-score was 0.458 (inactive). Same read-out and setting: in the case of `O=C1C2C=CC(C(O)c3c(F)cccc3Cl)N(Nc3ccccc3)C2C(=O)N1c1ccccc1` (configuration not stated) it was 0.269 (inactive). Regarding `COc1ccc(C(=O)Nc2ccc(CN3C(=O)[C@@]4(O[C@@H](CCO)[C@H]([Si](C)(C)c5ccc(OC)cc5)[C@H]4C)c4ccccc43)cc2)cc1`, the z-score was -0.81 (inactive). The same measure, in the same setting: in the case of `CC(C)c1ccc(NN2C(C(O)c3cc(C(F)(F)F)cc(C(F)(F)F)c3)C=CC3C(=O)N(c4ccccc4)C(=O)C32)cc1` (configuration not stated) it was 0.89 (inactive). On to `CC(=O)NCCCC[C@@H]1NC(=O)[C@@H]2C[C@H](C(=O)NCCCCCCNC(=O)CS)[C@H](c3cccc(OCCO)c3)N2C1=O`, for which the z-score is -0.531 (inactive). `O=C1c2ccccc2[C@@]2(Cc3ccccc3N(CCN3CCOCC3)C2=O)[C@H](c2ccc(CO)cc2)N1Cc1ccccc1`: the z-score was -0.338 (inactive).

For the compound `CCCCCN1CC=CC23O[C@@H]4/C=C\CCCOC(=O)C4[C@H]2C(=O)N(C(CO)C(C)C)[C@@H]3C1=O` (some centres not stated), the z-score was -0.215 (inactive). The same measure, in the same setting: next, `CN1C(=O)[C@]2(Cc3ccccc3)N=C(c3ccc(OCCCO)cc3)O[C@@H]2c2ccccc21`: -0.112 (inactive); `COc1ccc(CCNC(=O)[C@@H]2c3ccccc3C(=O)N(C3Cc4ccccc4C3)[C@H]2c2ccc(CO)cc2)cc1`: 0.629 (inactive); `COc1cc2c(cc1OC)CN(C(=O)[C@H]1[C@@H]3C(=O)O[C@@H](c4ccccc4)[C@@H](c4ccccc4)N3[C@@H](c3ccc(O)cc3)[C@]13C(=O)Nc1ccc(C#CC4=CCCCC4)cc13)CC2`: 0.203 (inactive). On to `CCCC=C(CCC)[C@@H](NS(=O)(=O)c1cccs1)c1ccc(C(=O)OC)cc1`, for which the z-score was 0.212 (inactive). `C[C@@]1([C@@H](NC(=O)c2ccccc2)c2ccc(-c3ccccc3)cc2)C[C@H]1C1CCCCC1`: the z-score is -0.0151 (inactive). As to `C=CCC(OC(C)=O)[C@@H]1[C@@H](N(Cc2ccc(-c3cccc(C(F)(F)F)c3)o2)C(=O)Cc2ccc(F)cc2)c2cc(OCCCO)ccc2N1C(=O)Cc1ccc(OC)cc1` (some centres not stated), the z-score is -0.973 (inactive). For the compound `COC(=O)c1c(CC[C@@H](CO)NC(=O)N[C@@H](C)Cn2cc(C3(O)CCCCC3)nn2)oc(C(C)=O)c1C(=O)OC`, the z-score is 0.34 (inactive). On to `C=CCC(OC(C)=O)[C@@H]1[C@@H](N(Cc2ccc(-c3cccc(C(F)(F)F)c3)o2)C(=O)c2ccc(-c3ccccc3)cc2)c2cc(OCCCO)ccc2N1C(=O)c1ccc(-c2ccccc2)cc1` (some centres not stated), for which the z-score was 0.308 (inactive). Consider `COCCOC(=O)N1C(=O)[C@@]2(c3cc(C#Cc4ccc(OC)cc4)ccc31)[C@H](C(N)=O)[C@H]1C(=O)O[C@H](c3ccccc3)[C@H](c3ccccc3)N1[C@@H]2c1ccccc1OCCO`, for which the z-score was 1.05 (inactive). With `CCN(CC)c1ccc(N2CC=CC34O[C@@H]5/C=C\CCCOC(=O)C5[C@H]3C(=O)N(CCO)[C@@H]4C2=O)cc1` (some centres not stated), the z-score was 0.0765 (inactive). Same read-out and setting: next, `CC(C)N1C(=O)[C@@]2(Cc3ccccc31)c1ccccc1C(=O)N(C1CCCCC1)[C@H]2c1ccc(CO)cc1`: -0.0915 (inactive). As for `CN(C)C(=O)[C@]1(Cc2ccccc2CN=[N+]=[N-])N=C(c2ccc(OCCCO)cc2)O[C@@H]1c1ccccc1CN=[N+]=[N-]`, the z-score was -0.0966 (inactive). As for `O=C1c2ccccc2[C@](Cc2ccccc2I)(C(=O)NC2CC2)[C@H](c2ccc(CO)cc2)N1Cc1ccccc1`, the z-score was -0.835 (inactive). For the compound `COCCOC(=O)N1C(=O)[C@@]2(c3cc(C#CC4(O)CCCCCC4)ccc31)[C@H](c1ccc(O)cc1)N1[C@H](c3ccccc3)[C@H](c3ccccc3)OC(=O)[C@H]1[C@@H]2C(=O)Nc1nc2ccccc2s1`, the z-score is 0.861 (inactive). On the same count and under the same terms, next, `C=CCOC(=O)[C@H]1[C@@H]2C(=O)O[C@@H](c3ccccc3)[C@@H](c3ccccc3)N2[C@@H](c2ccc(OCCOC(=O)[C@@H]3C[C@@H]4C(=O)N5CCC[C@H]5C(=O)N4[C@@H]3c3cccc(OCCO)c3)cc2)[C@]12C(=O)Nc1ccccc12`: 1.06 (inactive); `C#CCN(CC=C(C)C)[C@H](CO)c1ccccc1`: -0.319 (inactive); `C=C[C@H](COC(C)=O)N(C(=O)OC(C)(C)C)S(=O)(=O)c1ccc(Br)cc1`: 0.0834 (inactive). With `COc1ccc(C(O)C2C=CC3C(=O)N(c4ccccc4)C(=O)C3N2Nc2ccccc2F)cc1OCc1ccccc1` (configuration not stated), the z-score is -0.306 (inactive). The same measure, in the same setting: next, `CCOC(=O)C1=CCC(c2ccc(C)cc2)N(S(=O)(=O)c2ccc(C)cc2)C1` (configuration not stated): 0.564 (inactive).

For `COCC(=C=CC[C@H](O)c1ccccc1OCCO)C[C@H](O)c1cc(Cl)cc(Cl)c1O`, the z-score was -24.4 (active). With `COCCOC(=O)N1C(=O)[C@@]2(c3cc(C#CC4=CCCCC4)ccc31)[C@H](C(=O)Nc1nc3ccccc3s1)[C@H]1C(=O)O[C@H](c3ccccc3)[C@H](c3ccccc3)N1[C@@H]2c1ccccc1OCCO`, the z-score is 1.25 (inactive).

Regarding `CC(C)C[C@@H]1NC(=O)[C@H]2C[C@@H](C(=O)NCCCCCCN)[C@@H](c3ccc(O)cc3)N2C1=O`, the z-score was -0.582 (inactive). Turning to `COCCCNC(=O)[C@@]1(Cc2ccccc2)N=C(c2ccc(OCCCO)cc2)O[C@H]1c1ccccc1`, the z-score is -1.69 (inactive). Still for that read-out and setting: in the case of `CN(C)C(=O)[C@]1(Cc2ccccc2N=[N+]=[N-])N=C(c2ccc(OCCCO)cc2)O[C@@H]1c1ccccc1` it was -0.958 (inactive); in that of `CN1C(=O)C2C=CC(C(O)c3ccccc3)N(Nc3ccccc3)C2C1=O` (configuration not stated), -0.124 (inactive); in that of `CCOC(=O)C[C@H]1[C@H](OC(=O)Cc2ccc3c(c2)OCO3)[C@@H](NC(=O)c2ccc(-c3ccccc3)cc2)c2cc(OCCCO)ccc2N1C(=O)Cc1ccc(OC)cc1`, -1.32 (inactive). Same read-out and setting: next, `O=C1c2ccccc2[C@](Cc2ccccc2I)(C(=O)NC2CC2)[C@H](c2ccc(CO)cc2)N1C1CCCCC1`: 1.13 (inactive). In the case of `C=CCOC(=O)[C@@H]1[C@H]2C(=O)O[C@H](c3ccccc3)[C@H](c3ccccc3)N2[C@H](c2ccc(OCCOC(=O)[C@@H]3C[C@@H]4C(=O)N5CCC[C@H]5C(=O)N4[C@@H]3c3ccc(O)cc3)cc2)[C@@]12C(=O)Nc1ccc(I)cc12`, the z-score is -0.577 (inactive).
